A short description of assay [1]: P. berghei load reduction in hepatocytes – cell-based, HepG2, luciferase luminescence, HepG2 viability, primary screen (AID 624349; in the data active = parasite load remaining mostly below about 12%, no sharp cut-off; inactive = mostly above about 10%;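 also: 100% = mean of DMSO negative control wells on the same plate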). The conditions noted are these: P. berghei liver stage in HepG2, luciferase luminescence, concentration not given here; parasite load remaining: stronger effect = lower value; viability: measured here: HepG2 viability without parasites.
For assay [2], the target named is 6-phosphogluconate dehydrogenase, decarboxylating (Homo sapiens) (UniProt P52209). Kind of assay: inhibition of human phosphogluconate dehydrogenase – biochemical, recombinant enzyme, NADPH absorbance, primary screen (AID 1159550;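 active = at least 20% inhibition of 6-phosphogluconate dehydrogenase activity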). The conditions noted are these: recombinant 6PGD, NADPH absorbance 341 nm; at 10 µM; stronger effect = higher value.
A short description of assay [3]: viability loss with induced miR-34 in A549 – imaging, A549 dox-inducible miR-34, nuclei and caspase counts, primary screen (AID 1347080;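 active = compounds whose cell count with miR-34 switched on is under 0.7 times the count with it off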). Conditions: A549 miR-34 inducible, Hoechst nuclei count, 48 h.
Assay [4] can be described thus: MELAS cybrid and Rieske KO viability enhancers – cell-based, MELAS cybrids, Rieske KO mouse fibroblasts, CellTiter-Glo, primary screen (AID 1508586;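 active = mean z-score across replicates of 1.96 or higher in either the MELAS or the Rieske mutant cell line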;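 also: z relative to plate mean and SD of compound and empty wells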). The conditions noted are these: low glucose.
Assay [5] addresses NAD(+) hydrolase SARM1 (Homo sapiens) (UniProt Q6SZW1). Kind of assay: blocking NAD cleavage by SARM1 SAM-TIR – cell lysate, NAD-Glo luminescence (AID 1508614;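 active = compound whose remaining NAD level is above about 45 nM, limit read from the data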;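 also: higher remaining NAD means stronger inhibition of SARM1 NADase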). Conditions: SAM-TIR HEK293T lysate NADase, at 1 µM, stronger effect = higher value.
In assay [6] the target is Mitogen-activated protein kinase 7 (Homo sapiens) (UniProt Q13164). Kind of assay: Gal4-ERK5 driven luciferase induction – cell-based, HTS, primary screen (AID 1508626;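 active = luciferase signal above three times the same-plate solvent-only control wells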;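 also: luciferase driven by Gal4-ERK5 fusion binding five Gal4 sites before minimal TATA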). Conditions: HeLa Gal4-ERK5 transactivation, 18 h, at 5 µM, stronger effect = higher value.
Assay [7] is described as follows: galactose survival enhancers in mitochondrial complex I cybrids – cell-based, galactose medium, ATP luminescence, primary screen (AID 1645843;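 active = z-score of at least 1.8 in each of two replicates, scored against plate mean and spread of sample wells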;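 also: positive z means more ATP and so rescue of galactose-driven cybrid death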). The conditions noted are these: complex I mutant cybrid cells, 72 h, stronger effect = higher value.
Assay [8] is described as follows: compounds altering viability of human ES cells (AID 493140).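 Also: cells exposed to compounds for four days before counting.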 The conditions noted are these: human embryonic stem cell survival screen; stronger effect = higher value.
The nature of assay [9]: compounds altering circadian rhythm period length – cell-based, LOPAC library, luminescence reporter (AID 2774).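 Also: values are relative to mean of DMSO wells on each plate.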 The conditions noted are these: circadian reporter cells, at 7 µM, actives lie on both sides.
Assay [10] deals with Hepatitis C virus NS3 helicase. As to the kind of experiment: blockers of NS3h binding to ssDNA – biochemical, fluorescence polarization, LOPAC1280 library, primary screen (AID 687035; in the data active = inhibition above about 37%). The conditions noted are these: Purified HCV NS3 helicase, Cy5-dT15 ssDNA binding fluorescence polarization; stronger effect = higher value; concentration not given here. In general terms: Fluorescence polarisation rises when a labelled molecule tumbles more slowly, as on binding a larger partner.

A short description of assay [11]: compounds altering Cy5-DNA-NS3h complex signal – biochemical, LOPAC1280, artefact control for HCV NS3 helicase inhibitor project (AID 687037). Conditions: Cy5-DNA-NS3h complex fluorescence interference counterscreen.
Assay [12] in a line: blockers of cellular phospholipid synthesis – cell-based, LOPAC library, screen 4, primary screen (AID 1347384). The conditions noted are these: animal cells, phospholipid biosynthesis inhibition screen; at 10 µM.
Assay [13] in a line: chitosan synthesis blockers in C. neoformans – flow cytometry, Cibacron Brilliant Red staining (AID 1347148).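 Also: compound exposure lasted three days at 37 degrees C.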 The conditions noted are these: Cryptococcus neoformans chitosan, stronger effect = lower value; at 10 µM unless noted. (In general: Flow cytometry measures light scatter and fluorescence of single cells or particles in a stream.)
Assay [14] in a line: blockers of polyQ-driven CASP3 activation – cell-based (AID 1583). Conditions: polyglutamine-induced caspase-3 activation, cell assay; stronger effect = higher value;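 tested at 10 µM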.
Assay [15] in a line: yeast 75Q aggregation reduction – 75Q-TubU reporter (AID 1593). The conditions noted are these: Yeast 75Q polyglutamine aggregation reporter.
Assay [16] is described as follows: restoration of touch response, mutant HTT neurons – whole organism, C. elegans mechanosensory neurons, N-terminal huntingtin (AID 1599). Conditions: C. elegans polyQ-huntingtin mechanosensory neurons, stronger effect = higher value.
Assay [17] is described as follows: blockers of cytochrome c efflux from mitochondria – biochemical, purified mitochondria (AID 1603).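 Also: mouse liver mitochondria challenged with calcium chloride; signal normalized to the plate average as 100%.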 Conditions: stronger effect = lower value.
A short description of assay [18]: polyglutamine aggregate formation blockers (AID 1604). The conditions noted are these: polyglutamine-induced protein aggregation inhibition assay; stronger effect = higher value; tested at 2.5 µM.
The nature of assay [19]: glutamate transport activators, MN-1 cells, MN-1 cell line (AID 1612).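 Also: tested at 1 µM final; 0% = mean of DMSO vehicle wells on each plate; positive means more glutamate uptake than control and negative means less.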 Conditions: MN-1 motor neuron cells, stronger effect = higher value.
The nature of assay [20]: GFP-Q80 aggregate reduction, neuronal-like cells, cell-based, NGF-treated PC12, GFPQ80 (AID 1614).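 Also: lower means fewer inclusions and 0 means no inclusions at all.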 Conditions: PC12 NGF-treated GFP-polyQ80 inclusion reduction.
A short description of assay [21]: 75Q-TubH aggregate inhibition, S. cerevisiae, yeast (AID 1616). The conditions noted are these: S. cerevisiae 75Q-TubH polyglutamine aggregation suppression; stronger effect = higher value.
[22] abbreviates: stronger effect = lower value, cell number ratio, induced over uninduced.
Setting [23] is: measured here: relative caspase fold change +Dox/-Dox.
The mark [24] stands for this setting: measured here: total cells with miR-34 induction, stronger effect = lower value.
The mark [25] stands for this setting: measured here: total cells without miR-34 induction.
[26] abbreviates: MELAS cybrid survival, CellTiter-Glo 48 h, stronger effect = higher value.
[27] abbreviates: Rieske KO mouse fibroblast survival, CellTiter-Glo 72 h.

Results on seven molecules are retold here after PubChem BioAssay.

Several values for one entry are separate records, joined by “and”; a condition that tells them apart may be missing. Equal entries are not always repeated. For part of these data: Measured potencies and affinities stand elsewhere. Activity calls are given as the source filed them. Unless noted, no rule for the calls is given here.

Broadly, the viability is a read-out of living cells in per cent, often relative to untreated cells. As usually defined, the inhibition is the change of the read-out against control, counted positive when it falls.

Sequence of 6-phosphogluconate dehydrogenase, decarboxylating (Homo sapiens) (P52209 whole entry, looked up): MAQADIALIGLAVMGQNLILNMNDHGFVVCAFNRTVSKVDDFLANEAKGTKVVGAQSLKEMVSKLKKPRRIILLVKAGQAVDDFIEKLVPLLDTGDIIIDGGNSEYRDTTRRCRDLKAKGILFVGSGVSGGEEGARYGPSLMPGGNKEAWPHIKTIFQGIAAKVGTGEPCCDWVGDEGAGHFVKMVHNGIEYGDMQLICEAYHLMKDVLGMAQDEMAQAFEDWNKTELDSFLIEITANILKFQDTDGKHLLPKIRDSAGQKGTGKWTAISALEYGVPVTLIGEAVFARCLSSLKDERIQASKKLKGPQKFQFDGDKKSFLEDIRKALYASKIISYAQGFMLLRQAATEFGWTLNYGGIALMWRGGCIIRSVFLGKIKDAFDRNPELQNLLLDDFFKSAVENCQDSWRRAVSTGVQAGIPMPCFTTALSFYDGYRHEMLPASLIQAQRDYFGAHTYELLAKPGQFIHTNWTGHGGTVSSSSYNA
Sequence of Mitogen-activated protein kinase 7 (Homo sapiens) (Q13164 whole entry, looked up, the tested form may be a part): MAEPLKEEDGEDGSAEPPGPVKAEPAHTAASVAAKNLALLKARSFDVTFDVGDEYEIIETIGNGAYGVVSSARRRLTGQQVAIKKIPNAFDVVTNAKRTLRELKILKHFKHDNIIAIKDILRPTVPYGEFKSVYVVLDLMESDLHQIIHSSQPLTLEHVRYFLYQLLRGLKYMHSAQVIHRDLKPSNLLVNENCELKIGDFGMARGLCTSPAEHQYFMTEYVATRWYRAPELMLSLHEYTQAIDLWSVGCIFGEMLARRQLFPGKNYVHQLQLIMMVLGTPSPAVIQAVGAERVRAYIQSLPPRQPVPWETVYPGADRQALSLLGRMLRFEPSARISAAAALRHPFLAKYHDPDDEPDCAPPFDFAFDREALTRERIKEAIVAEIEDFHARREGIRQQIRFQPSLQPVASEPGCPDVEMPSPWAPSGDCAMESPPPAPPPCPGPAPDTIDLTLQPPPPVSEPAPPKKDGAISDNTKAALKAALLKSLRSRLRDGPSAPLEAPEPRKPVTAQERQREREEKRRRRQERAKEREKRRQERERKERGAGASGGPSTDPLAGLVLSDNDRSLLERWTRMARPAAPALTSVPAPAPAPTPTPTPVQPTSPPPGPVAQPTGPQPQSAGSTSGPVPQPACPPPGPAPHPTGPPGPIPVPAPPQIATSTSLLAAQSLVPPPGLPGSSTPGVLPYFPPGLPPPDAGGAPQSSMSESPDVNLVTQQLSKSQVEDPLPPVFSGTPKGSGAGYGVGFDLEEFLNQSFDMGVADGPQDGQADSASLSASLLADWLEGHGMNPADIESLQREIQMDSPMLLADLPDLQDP
Sequence of NAD(+) hydrolase SARM1 (Homo sapiens) (Q6SZW1 whole entry, looked up, the tested form may be a part): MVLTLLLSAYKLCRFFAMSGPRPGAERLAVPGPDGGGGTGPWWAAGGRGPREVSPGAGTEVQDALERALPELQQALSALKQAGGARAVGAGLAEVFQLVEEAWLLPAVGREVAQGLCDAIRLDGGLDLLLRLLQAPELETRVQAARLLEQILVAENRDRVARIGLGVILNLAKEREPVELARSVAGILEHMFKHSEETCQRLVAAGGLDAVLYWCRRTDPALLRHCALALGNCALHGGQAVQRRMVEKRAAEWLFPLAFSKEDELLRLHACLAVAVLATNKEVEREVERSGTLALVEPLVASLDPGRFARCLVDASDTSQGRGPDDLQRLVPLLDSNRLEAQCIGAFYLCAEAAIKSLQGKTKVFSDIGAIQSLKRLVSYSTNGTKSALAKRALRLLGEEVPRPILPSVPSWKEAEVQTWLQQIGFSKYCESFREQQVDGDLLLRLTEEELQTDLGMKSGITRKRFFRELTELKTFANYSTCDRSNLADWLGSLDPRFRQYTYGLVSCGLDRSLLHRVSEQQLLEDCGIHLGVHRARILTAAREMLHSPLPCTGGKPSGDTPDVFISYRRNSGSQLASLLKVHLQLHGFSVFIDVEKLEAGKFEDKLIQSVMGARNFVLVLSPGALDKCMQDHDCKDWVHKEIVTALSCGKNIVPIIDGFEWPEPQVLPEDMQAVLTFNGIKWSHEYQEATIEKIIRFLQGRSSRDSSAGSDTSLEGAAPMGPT

As to `CO/N=C(\C(=O)N[C@@H]1C(=O)N2C(C(=O)O)=C(COC(N)=O)CS[C@H]12)c1ccco1`, in assay [1], the parasite load remaining is 120% (inactive). In addition, the viability in [1] was determined as 107%. Further, in assay [2], the inhibition was -1.88% (inactive). Further, the fold change in [3] (setting [22]) is 0.899 (inactive); in assay [3] (setting [23]), 1.25. The cell count in assay [3] (setting [24]) came out at 8800; in assay [3] (setting [25]), 9790. The z-score was -0.736 (inactive) in assay [4] (setting [26]) and -1.31 in [4] (setting [27]). The remaining NAD in assay [5] was 10 nM (inactive). In addition, the luciferase signal in [6] is 48 AU (inactive).

On to `C[C@@H]1C(=O)O[C@H]2C[C@@]34[C@H]5C[C@@H](C(C)(C)C)[C@]36[C@@H](OC(=O)[C@@H]6O)O[C@@]4(C(=O)O5)[C@]21O`, for which the parasite load remaining in [1] is 48.8% (inactive). The viability in assay [1] was 110%. In addition, the inhibition in [2] is 0.379% (inactive). The fold change in assay [3] (setting [22]) was 0.95 (inactive); in assay [3] (setting [23]), 1.75. The values for the cell count in [3] (setting [24]) and in [3] (setting [25]) were 10300 and 10800, respectively. Also, the z-score in assay [4] (setting [26]) was 0.0275 (inactive); in assay [4] (setting [27]), -1.08; in assay [7], 0.435 (inactive).

As for `CC[C@H](CO)NCCN[C@H](CC)CO`, the survival in assay [8] is 12.8 (inactive). The parasite load remaining in assay [1] was 28.5% (inactive) and 112% (inactive). Moreover, the viability in assay [1] is 48.5% and 92.2%. Besides, the inhibition in assay [2] was -0.439% (inactive). Also, the values for the fold change in assay [3] (setting [22]) and in assay [3] (setting [23]) were 0.912 (inactive) and 0.977, respectively. The cell count in [3] (setting [24]) worked out at 8580; in assay [3] (setting [25]) it was 9410. Further, the z-score in assay [4] (setting [26]) is 0.519 (inactive); in assay [4] (setting [27]) it was 0.22.

`O=C(N[C@@H](Cc1ccccc1)C(=O)CCl)OCc1ccccc1`: in assay [9], the period change was -0.215 h (inactive). Also, the inhibition in [10] was 0% (inactive); in assay [2], 6.1% (inactive). For the same molecule, the fluorescence ratio (interference) in assay [11] is 1 (inactive). Also, the results for the fold change in assay [3] (setting [22]) and in assay [3] (setting [23]) were 1.3 (inactive) and 1.36, respectively. The cell count in [3] (setting [24]) is 816; in assay [3] (setting [25]), 626. Further, the molecule was classed as inactive in [12]. Besides, the z-score in assay [7] was -1.33 (inactive).

For `CN(C)c1nc(N)c(C(=O)N=C(N)N)nc1Cl`, the period change in assay [9] was -0.18 h (inactive). For the same molecule, the values for the inhibition in assay [10] and in [2] were -2% (inactive) and 11.7% (inactive), respectively. The fluorescence ratio (interference) in [11] is 1 (inactive). The results for the fold change in [3] (setting [22]) and in assay [3] (setting [23]) were 1.07 (inactive) and 1.7, respectively. The cell count amounted to 10400 in assay [3] (setting [24]) and 9710 in [3] (setting [25]). The call in [12] was inactive. The z-score in [7] is 0.335 (inactive).

`CCCCC/C=C\C/C=C\C/C=C\C/C=C\CCCC(=O)O`: in assay [8], the survival is 45.6 (inactive). For the same molecule, the inhibition in assay [2] is 9.46% (inactive). The fold change in [3] (setting [22]) was 1.06 (inactive) and 1 (inactive); in assay [3] (setting [23]), 1.01 and 0.893. The cell count is 5710 and 5370 in assay [3] (setting [24]); 5370 and 5360 in [3] (setting [25]). The fold fluorescence in assay [13] is 5.45 (inactive).

For `N[C@@H](Cc1c[nH]c2ccccc12)C(=O)O`, the inhibition in assay [14] was 8.74%; in [10], 2% (inactive); in [2], 3.98% (inactive). In addition, in [15], the score was determined as 1.61. Moreover, in [16], the rescue above control was -5.37. The cytochrome c release ratio in assay [17] was 0.96. Further, the inhibition of aggregation in [18] is 63.4%. Moreover, the glutamate uptake change in [19] was -7.55%. For the same molecule, the inclusion score in assay [20] is 2. This molecule yielded an aggregation suppression score in [21] of 1.04. Further, in assay [9], the period change was 0.11 h (inactive). Also, the fluorescence ratio (interference) in assay [11] was 1 (inactive). For the same molecule, the fold change is 0.995 (inactive) in assay [3] (setting [22]) and 0.835 in [3] (setting [23]). The cell count is 9660 in [3] (setting [24]) and 9710 in assay [3] (setting [25]). In addition, the result in assay [12] was inactive. Also, in [5], the remaining NAD was 10 nM (inactive). Further, in assay [6], the luciferase signal was 136 AU (inactive). In addition, in assay [7], the z-score was 0.315 (inactive).
